The source of these data is PubChem BioAssay (NCATS).

The nature of test [1]: Cell Viability - HUV-EC-C (AID 542). Also: % is scaled to controls: 0 for no effect and ±100 for the full control effect; nearly all actives have a fitted effect of over 35% in size. The procedure, abridged: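 HUV-EC-C human vascular endothelial cells, 1000/well, exposed to compound for 40 hr at 37 °C in complete medium. Intracellular ATP was read by CellTiter-Glo luminescence. AC50 came from Hill-equation fits of concentration-response data.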
Test [2] is described as follows: Cellular Toxicity (caspase-3) HepG2 (AID 654).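 Also: cells exposed to compound for 16 hours before reading; 0% = DMSO alone and 100% = caspase signal from 100 µM tamoxifen.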 The procedure, abridged:
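HepG2 cells (1500/well) were treated 16 h at 37 °C in complete medium, then caspase 3/7 activity was read by Caspase-Glo luminescence. Data were normalized to DMSO and 100 uM tamoxifen; AC50 came from Hill-equation fits of qHTS concentration-response.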

Test [3] can be described thus: Cellular Toxicity (caspase-3) MRC-5 (AID 659).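 Also: 0% = DMSO basal and 100% = 10 µM staurosporine.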 A digest of the protocol: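 Concentration-dependent caspase 3/7 activation is measured in human normal lung fibroblasts (MRC-5) following 16-hour treatment. AC50 values come from standard Hill-equation modeling of luminescence normalized to DMSO and 10 uM staurosporine.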
Test [4] in a line: Cellular Toxicity (caspase-3) Hek293 (AID 664).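 Also: cells exposed to compound for 16 h at 37 °C before readout.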 The settings on record: HEK293 caspase-3 activation, DMSO = 0%, 100 µM tamoxifen = 100%; at 92.2 µM (top of the series). The procedure, abridged: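 HEK293 cells in complete medium treated 16 h at 37 °C, then Caspase-Glo 3/7 luminescence read after 20 min at room temperature. Normalized to DMSO and 100 uM tamoxifen; AC50 from Hill fit of concentration-response.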

The nature of test [5]: MultiTox-Fluor Cytotoxicity Assay - LYMP1-002 - Live Cells (AID 955). Also: % is scaled to controls: 0 for no effect and ±100 for the full control effect. The procedure, abridged:
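Human lymphoblastoid LYMP1-002 cells, 2500/well, treated 16 h at 37 C in complete medium. Live-cell protease activity via GF-AFC fluorescence (Ex/Em 405/510) after 60 min reagent incubation; AC50 from Hill fits.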

Test [6] in a line: Cell Viability - LYMP1-003 - Assay at 40 hr (AID 964). Also: % is scaled to controls: 0 for no effect and ±100 for the full control effect; nearly all actives have a fitted effect of over 60% in size. A digest of the protocol: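 LYMP1-003 human lymphoblastoid cells, 2500/well, preincubated 5 h at 37 C, then treated with compound for 40 h at 37 C. Intracellular ATP read by CellTiter-Glo luminescence after 30 min at room temperature; AC50 from Hill-equation fits.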
Test [7] can be described thus: Cell Viability - LYMP2-009 (AID 968).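 Also: 0% = DMSO alone and the full-kill end = tetraoctylammonium bromide at 92 µM; nearly all actives have a fitted effect of over 55% in size.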
The nature of test [8]: Cell Viability - LYMP2-011 (AID 969).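 Also: 0% = DMSO only and full inhibition = 92 µM tetraoctylammonium bromide; nearly all actives have a fitted effect of over 60% in size.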 The procedure, abridged:
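2500 cells/well in complete medium, compound-treated 24 h at 37 C. Viability read as intracellular ATP by CellTiter-Glo luminescence after 30 min at room temperature. AC50 from Hill fits of qHTS concentration-response data.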

A short description of test [9]: Cell Viability - LYMP2-017 (AID 972). Also: % is scaled to controls: 0 for no effect and ±100 for the full control effect; nearly all actives have a fitted effect of over 55% in size. The procedure, abridged:
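LYMP2-017 human lymphoblastoid cells (2500/well) settled 5 hr at 37 C, then exposed to compound 24 hr at 37 C in complete medium. Viability taken as intracellular ATP by CellTiter-Glo luminescence after 30 min at RT; AC50 from Hill fits.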

A short description of test [10]: Cell Viability - LYMP2-025 (AID 976).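 Also: plate controls were DMSO only for no effect and tetraoctylammonium bromide control for full effect.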 A digest of the protocol: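 Human lymphoblastoid LYMP2-025 cells, 2500/well, exposed 24 h at 37 C in complete medium in 1536-well qHTS. Viability as cellular ATP by CellTiter-Glo luminescence; AC50 from Hill fits of concentration-response data.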
The nature of test [11]: Cell Viability - LYMP2-026 (AID 989). Also: % is scaled to controls: 0 for no effect and ±100 for the full control effect; nearly all actives have a fitted effect of over 50% in size. A digest of the protocol: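 Human lymphoblastoid LYMP2-026 cells, 2500/well, exposed to compound 24 h at 37 C in complete medium. Viability as intracellular ATP by CellTiter-Glo luminescence; AC50 from Hill fits of qHTS concentration-response.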
Test [12] addresses Vitamin D3 receptor (Homo sapiens) (UniProt P11473). As to the kind of experiment: qHTS assay for small molecule agonists of vitamin D receptor signaling (AID 588543; calls by dose curve;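 also: 0% = DMSO basal and 100% = reference agonist control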). A digest of the protocol:
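VDR-UAS-bla HEK293T cells, 2000/well, 2% charcoal-stripped FBS; compound titration 16 h at 37 C; CCF4 beta-lactamase ratio read. Normalized to 50 nM 1-alpha,25-dihydroxyvitamin D3 (100%) and DMSO; Hill fit gives EC50, efficacy.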

Test [13] is described as follows: qHTS assay for small molecule activators of the p53 signaling pathway (AID 651743; active = well fitted activation curve with a large enough effect in the signal ratio, not every such curve was filed as active; the % refers to the signal ratio; also: % of control where 0% means no effect). The settings on record: HCT-116 p53RE-bla, beta-lactamase FRET ratio, 16 h; activation: stronger effect = higher value. The procedure, abridged:
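Read-out is fluorescence intensity from the LiveBLAzer B/G FRET substrate, added for 2 hours at room temperature after HCT-116 p53RE-bla cells had been incubated with compounds for 16 hours at 37 C.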
Background: Quantitative high-throughput screening tests each substance at several concentrations.

Test [14] has as its target Nuclear receptor ROR-gamma (Homo sapiens) (UniProt P51449). As to the kind of experiment: qHTS assay for small molecule antagonists of the retinoid-related orphan receptor gamma (ROR-gamma) signaling pathway (AID 651802).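 Also: luciferase reporter luminescence driven by ROR response element; % is scaled to controls: 0 for no effect and ±100 for the full control effect; nearly all actives have a fitted effect of over 60% in size.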 A digest of the protocol: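 CHO cells with TET-inducible ROR-gamma and RORE-luciferase reporter, dosed then doxycycline-induced. After 16 h at 37C, One-Glo luminescence read; decreased signal indicates antagonism.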

The nature of test [15]: qHTS assay for small molecule agonists of the antioxidant response element (ARE) signaling pathway measured by Nrf2-dependant transcriptional activity (AID 720636; active = well fitted curve in the direction sought with a large enough effect in the repeat runs; an effect the other way counts as inactive or inconclusive;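 also: HepG2 cells with an ARE-driven luciferase reporter; % of control where 0% means no effect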). The procedure, abridged:
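Reporter gene assay, HepG2 ARE-luc: 16 hr compound, 37 C, 5% CO2; read-out luciferase luminescence.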

A short description of test [16]: qHTS assay for small molecule agonists of the antioxidant response element (ARE) signaling pathway measured by Nrf2-dependant transcriptional activity - cell viability counter screen (AID 720653; active = well fitted curve in the direction sought with a large enough effect in the repeat runs; an effect the other way counts as inactive or inconclusive; also: % is scaled to controls: 0 for no effect and ±100 for the full control effect). The settings on record: ARE-bla HepG2 viability, CellTiter-Glo ATP luminescence, 16 h; stronger effect = lower value. The procedure, abridged: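 Cytotoxicity counter screen: intracellular ATP quantified by CellTiter-Glo luminescence in the same ARE-bla HepG2 plates, after 16 h compound exposure and a 2 h beta-lactamase substrate step.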

Test [17] in a line: Cellular Toxicity (caspase-3) Mesangial (AID 660).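 Also: cells exposed to compound for 16 h before the caspase read.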 A digest of the protocol: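 Human renal glomerular mesangial cells, 1000/well, 5 h at 37 C before 16 h compound treatment. Caspase-Glo 3/7 luminescence after 20 min; normalized to DMSO and 100 uM tamoxifen, AC50 from Hill fit.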
Test [18] is described as follows: Cellular Toxicity (caspase-3) NIH 3T3 (AID 666).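 Also: caspase signal read after 16 h compound exposure; 0% = DMSO basal and 100% = 100 µM tamoxifen stimulation.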 A digest of the protocol: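 Mouse NIH 3T3 fibroblasts (1000/well) treated 16 h at 37 C; caspase-3/7 activity measured by Caspase-Glo 3/7 luminescence after 20 min. Normalized to DMSO and 100 uM tamoxifen; AC50 from Hill fits.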
The nature of test [19]: Cell Viability - LYMP2-004 (AID 966).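 Also: plate controls were DMSO only for no effect and tetraoctylammonium bromide control for full effect; nearly all actives have a fitted effect of over 65% in size.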 The procedure, abridged: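 Lymphoblastoid LYMP2-004 cells, 2500 per well, were preincubated for 5 hr and then treated with compound for 24 h at 37 C in complete medium. Viability was read as cellular ATP by CellTiter-Glo luminescence, and AC50 values were taken from Hill fits to concentration-response data.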
The nature of test [20]: qHTS assay for small molecule disruptors of the mitochondrial membrane potential - 1 hr assay (AID 651754; calls by dose curve; also: nearly all actives have a fitted effect of over 35% in size; also: potency is read from the fitted curve at half-maximal effect). The procedure, abridged: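 HepG2 cells, attached overnight, were exposed to compound for 1 hr at 37C, then stained 30 min with a potentiometric dye. Ratio of red aggregate (590nm) to green monomer (535nm) fluorescence reports membrane potential; collapse shifts signal toward green.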

Values joined by “and” are separate entries in the source; they are usually repeats but may differ in a detail not shown here. Identical values can stand only once. Unmarked numbers belong to inactive results. Inconclusive results are not listed. Active and inactive are the calls of the source. Unless noted, calls follow the shape of the dose curve; as a rule, active = well fitted curve in the direction sought with a large enough effect; inconclusive = small, poorly fitted or top-dose-only effect, or another doubt; inactive = no such curve, though single readings can be large; an effect the other way counts as inactive or inconclusive.

Sequence of Nuclear receptor ROR-gamma (Homo sapiens) (P51449 whole entry, looked up): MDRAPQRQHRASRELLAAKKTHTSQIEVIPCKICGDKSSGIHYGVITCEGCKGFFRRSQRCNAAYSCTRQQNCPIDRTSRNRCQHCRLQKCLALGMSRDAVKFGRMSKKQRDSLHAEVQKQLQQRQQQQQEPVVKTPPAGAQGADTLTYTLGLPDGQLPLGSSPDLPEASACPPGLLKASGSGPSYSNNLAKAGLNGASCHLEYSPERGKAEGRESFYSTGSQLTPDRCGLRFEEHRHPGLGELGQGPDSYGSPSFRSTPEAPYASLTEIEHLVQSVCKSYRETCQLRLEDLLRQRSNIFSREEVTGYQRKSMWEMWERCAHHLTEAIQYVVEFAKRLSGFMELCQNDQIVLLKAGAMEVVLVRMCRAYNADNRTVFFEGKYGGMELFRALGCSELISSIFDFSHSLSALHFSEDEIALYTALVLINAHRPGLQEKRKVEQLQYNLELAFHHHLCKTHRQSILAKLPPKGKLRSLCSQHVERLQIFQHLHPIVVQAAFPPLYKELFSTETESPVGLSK
Sequence of Vitamin D3 receptor (Homo sapiens) (P11473 whole entry, looked up): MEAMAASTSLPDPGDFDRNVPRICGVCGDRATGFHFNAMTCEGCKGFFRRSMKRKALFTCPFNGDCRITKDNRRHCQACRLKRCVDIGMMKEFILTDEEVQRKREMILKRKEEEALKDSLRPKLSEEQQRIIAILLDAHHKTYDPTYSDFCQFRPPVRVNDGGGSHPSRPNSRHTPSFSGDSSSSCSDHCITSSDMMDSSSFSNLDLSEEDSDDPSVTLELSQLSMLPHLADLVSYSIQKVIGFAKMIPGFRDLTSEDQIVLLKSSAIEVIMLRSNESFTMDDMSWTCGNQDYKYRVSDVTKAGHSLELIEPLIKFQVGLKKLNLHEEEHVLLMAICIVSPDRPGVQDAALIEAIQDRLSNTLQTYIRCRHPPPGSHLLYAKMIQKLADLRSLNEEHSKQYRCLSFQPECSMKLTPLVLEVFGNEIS

Consider `Cc1cc(-c2ccc(N)c(C)c2)ccc1N`, for which the Potency result in [1], in test [6], in test [7], in [8], in test [9] and in [10] was “inactive” in each case. Further, the Potency result in test [11], in [14] and in test [15] was “inactive” each time. Further, the result in test [2], in [3], in test [5] and in [12] was inactive. The caspase-3 activation in [4] was -2.85%. Further, the activation in [13] was -1.87% and -0.84% and 2.36%. Further, the max response in test [16] is -1.36% and 7.56% and 13.5%.
Turning to `CCCCC(=O)Cl`, the Potency result in test [1], in test [18], in [6], in test [19], in [7] and in test [8] was “inactive” each time. The Potency result in test [10], in [11], in test [20], in test [14] and in [15] was “inactive” each time. Moreover, the compound was called inactive in [2], in test [3], in [17], in test [5] and in test [12]. In addition, in test [13], the activation was 1.32%.
Regarding `CCOP(=S)(OCC)Oc1nc(Cl)c(Cl)cc1Cl`, the Potency entry in test [1], in test [18], in test [6], in test [7], in [8] and in test [10] was “inactive” each time. In test [11], the Potency entry is “inactive”. The compound was called inactive in test [2], in test [3] and in test [12]. Further, the caspase-3 activation in [4] is 2.26%. Moreover, in test [13], the activation was 2.38% [middle of 4 runs].
As to `Cc1ccc2c(c1N)C(=O)c1ccccc1C2=O`, the compound was classed as inactive in [2], in test [3], in test [17] and in [5]. For the same compound, the caspase-3 activation in test [4] is -8.32%. Moreover, the Potency result in test [6], in test [19], in test [7], in test [8], in test [9] and in [10] was “inactive” in each case. In addition, the Potency result in [14] was “inactive”. Besides, the activation in test [13] is 7.91% and 8.94%. The Potency in [20] was 2660 nM (active). The max response in [16] was -21.8% and -21.2%.
For `N#CCCCCC#N`, the call in [2], in [3], in [17], in test [5] and in test [12] was inactive. For the same compound, the caspase-3 activation in test [4] was 0.323%. Also, the Potency entry in [18], in test [6], in test [19], in test [7], in [8] and in test [9] was “inactive” each time. In addition, the Potency result in test [10], in test [11], in [20], in [14] and in [15] was “inactive” in each case. Moreover, the activation in test [13] is -0.437%. In addition, the max response in [16] was 5.3%.
In the case of `C=COC(C)=O`, the Potency entry in [1], in [18], in test [6], in test [19], in test [7] and in test [8] was “inactive” each time. The Potency entry in [9], in test [10], in test [11], in test [20], in test [14] and in [15] was “inactive” each time. In addition, the result in [2], in test [3], in test [17], in test [5] and in test [12] was inactive. Further, the caspase-3 activation in test [4] is 1.36%. The max response in test [16] is 7.83%.
In the case of `c1ccoc1`, the Potency entry in [1], in [18], in test [6], in test [19], in [7] and in [8] was “inactive” throughout. Also, the Potency result in [10], in test [20] and in [15] was “inactive” each time. For the same compound, the compound was called inactive in [2], in test [3], in test [17] and in test [12]. Moreover, in test [13], the activation was 1.16%.
